Unmarked numbers belong to inactive results. Calls come from the whole dose curve.

The source of these data is PubChem BioAssay (NCATS).

Sequence of Tumor susceptibility gene 101 protein (Homo sapiens) (Q99816 whole entry, looked up): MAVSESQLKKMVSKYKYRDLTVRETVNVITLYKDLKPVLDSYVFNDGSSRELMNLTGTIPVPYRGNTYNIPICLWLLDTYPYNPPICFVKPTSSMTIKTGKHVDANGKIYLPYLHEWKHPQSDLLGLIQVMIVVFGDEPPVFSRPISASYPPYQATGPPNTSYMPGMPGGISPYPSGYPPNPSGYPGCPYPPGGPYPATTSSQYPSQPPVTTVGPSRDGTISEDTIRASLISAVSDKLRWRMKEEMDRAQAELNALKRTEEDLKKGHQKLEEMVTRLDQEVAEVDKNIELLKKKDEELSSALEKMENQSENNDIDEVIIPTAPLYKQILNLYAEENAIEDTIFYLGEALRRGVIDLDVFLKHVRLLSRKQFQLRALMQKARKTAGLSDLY

The target in this experiment is Tumor susceptibility gene 101 protein (Homo sapiens) (UniProt Q99816). Description: qHTS Validation Assay for Iinhibitors of HIV-1 Budding by Blocking the Interaction of PTAP/TSG101 (AID 485342). Note: 0% is about no effect. The note with it: TSG101-PTAP binding, fluorescence polarization, 4-point titration; series mostly up to 115 µM; fluorescence change: at the top concentration. The text has this:
NIH Molecular Libraries Probe Production Network [MLPCN]
NIH Chemical Genomics Center [NCGC]
PI Name: Dr. Eric Freed, NCI
Stages of the HIV-1 replication cycle, specifically virus assembly and release, provide underexploited targets for the development of novel antiviral inhibitors. The late stages of HIV-1 replication are mediated by the Gag precursor protein, Pr55Gag. Expression of Pr55Gag is both necessary and sufficient for the production of virus-like particles from Gag-expressing cells. The Gag protein hijacks key host proteins involved in endocytic machinery of the host cell to promote endosomal processing and viral budding. The budding process requires a direct interaction between a […] (PTAP) motif in the p6 domain of Gag and the cellular endosomal sorting protein known as Tsg101. In this way, the Gag PTAP motif promotes the host cells to recruit viral particles to the plasma membrane where the new viral particles are released, effectively turning the host cells into viral factories. A fluorescence anisotropy assay has been developed to quantitatively measure the PTAP-Tsg101 interaction which can be used to screen for inhibitors of this interaction.
NCGC Assay Protocol Summary:
Two uL of the Tsg101 binding domain in buffer (10 mM HEPES pH 7.5; 0.15 M NaCl, 0.01% Tween 20; 3 mM EDTA;0.1 mM TCEP) was dispensed into Greiner black MB 1536-well plates (final concentration 10 uM). Then, 23 nL of compounds or DMSO were delivered to each well using a pin tool. Finally, 2 uL of a FITC-labeled peptide containing the PTAP motif (1) in the same buffer was dispensed (50 nM final concentration) and the binding was allowed to proceed for 20 min. at r.t. Fluorescent polarization was determined using FITC excitation and polarized emission filters on a Perkin Elmer Viewlux.
Keywords: Tsg101, PTAP, Gag, HIV, fluorescent polarization, MLSMR, MLPCN, NIH Roadmap, qHTS, NCGC
`CC(C)NCC(O)COc1cccc2ccccc12` (stereo not given): the “fluorescence change” value was 2.94%.

In the case of `CNc1ncnc2c1ncn2[C@@H]1O[C@H](CO)[C@@H](O)[C@H]1O`, the “fluorescence change” value is 2.42%.

As for `CSc1ccccc1N1CCN(CCCCCC(=O)NC2CCCc3ccccc32)CC1` (stereo not given), the “fluorescence change” value is -11.2%.

Turning to `N#C/C(=C\c1ccc(O)c(O)c1)C(=O)c1ccc(O)c(O)c1`, the “fluorescence change” value was -1.77%.

As for `C=CC(N)CCC(=O)O` (stereo not given), the “fluorescence change” value was 2.94%.

For the compound `Nc1ncnc2c1c(I)cn2[C@@H]1C[C@H](N)[C@@H](O)[C@H]1O`, the “fluorescence change” value was -0.689%.

Turning to `Cc1cc2c(cc1Cl)N(C(=O)Nc1ccc(Oc3cccnc3C)nc1)CC2`, the “fluorescence change” value was -16%.

In the case of `O=C(O)c1cc(=O)c2c(Cl)cc(Cl)cc2[nH]1`, the “fluorescence change” value is 3.04%.

As to `OC[C@H]1O[C@@H](n2cnc3c(NC4CCCCC4)ncnc32)[C@H](O)[C@@H]1O`, the “fluorescence change” value is 1.47%.

Regarding `COc1cc(OC)c(/C=C2/C(=O)Nc3ccccc32)c(OC)c1`, the “fluorescence change” value was 2.75%.

On to `CN=c1nc(-c2ccccc2)n(-c2ccccc2)s1`, for which the “fluorescence change” value is 1.43%.

Consider `CC(C)ON([C@@H](C(=O)NO)C(C)C)S(=O)(=O)c1ccc(-c2ccccc2)cc1`, for which the “fluorescence change” value is -7.44%.

Turning to `COc1cc(C(O)CO)ccc1OS(=O)(=O)O` (stereo not given), the “fluorescence change” value is 3.6%.

Turning to `NC[C@H]1O[C@@H](n2cnc3c(N)ncnc32)[C@H](O)[C@@H]1O`, the “fluorescence change” value was 2.62%.

Take `CN1CCc2cccc3c2C1Cc1ccc(O)c(O)c1-3` (stereo not given): the “fluorescence change” value is 4.35%.

In the case of `C=CC(=O)c1ccc(CCCCCC)cc1`, the “fluorescence change” value is -3.03%.

As to `O=C1NC(=O)/C(=C/c2ccc(-c3ccc(F)cc3O)o2)S1`, the “fluorescence change” value was -1.53%.

With `Cn1c(=O)c2[nH]c(-c3ccccc3)nc2n(C)c1=O`, the “fluorescence change” value is -0.15%.

`CCCCCCCCCCCCCCCC(=O)NCC(COP(=O)([O-])OCC[N+](C)(C)C)OCC` (stereo not given): the “fluorescence change” value is 0.265%.

For the compound `CC(=O)SCC[N+](C)(C)C`, the “fluorescence change” value is 4.09%.

As to `C=CC(C)=C[C@@]1(C)SC(=O)C(C)=C1O`, the “fluorescence change” value is 6.94%.

On to `Cn1ncc(S(=O)(=O)Cc2ccccc2)c(Br)c1=O`, for which the “fluorescence change” value is -6.26%.

Regarding `O=C(O)CC[C@@H](C(=O)O)N1C(=O)c2ccccc2C1=O`, the “fluorescence change” value is -1.91%.

`O=c1[nH]c2cc(Cl)c(Cl)cc2[nH]c1=O`: the “fluorescence change” value was 2.54%.

In the case of `O=C1O/C(=C/Br)CCC1c1cccc2ccccc12` (stereo not given), the “fluorescence change” value is -2.24%.

In the case of `O=C(O)[C@@H]1C[C@H](C(=O)O)N1`, the “fluorescence change” value was -5.17%.

For the compound `CC(C)NC[C@H](O)COc1cccc2[nH]ccc12`, the “fluorescence change” value is 1.14%.

For `Nc1nc(Nc2ccccc2)nc2c1ncn2[C@@H]1O[C@H](CO)[C@@H](O)[C@H]1O`, the “fluorescence change” value was 2.83%.

In the case of `NO`, the “fluorescence change” value was 0.691%.

On to `O=c1[nH]c2cc([N+](=O)[O-])c([N+](=O)[O-])cc2[nH]c1=O`, for which the “fluorescence change” value is 4.25%.

`NC(=S)NCCC[C@H](N)C(=O)O`: the “fluorescence change” value is -1.5%.

As to `C[N+](C)(C)CCOP(=O)(O)OP(=O)([O-])OC[C@H]1O[C@@H](n2ccc(N)nc2=O)[C@H](O)[C@@H]1O`, the “fluorescence change” value is 0.443%.

`OC[C@H]1O[C@@H](n2cnc3c(Nc4ccccc4)ncnc32)[C@H](O)[C@@H]1O`: the “fluorescence change” value was 2.78%.

For `CSc1nc(N)c2ncn([C@@H]3O[C@H](COP(=O)(O)OP(=O)(O)OP(=O)(O)O)[C@@H](O)[C@H]3O)c2n1`, the “fluorescence change” value was -1.99%.

As for `N#C/C(=C\c1ccc(O)c(O)c1)C(=O)NCCCc1ccccc1`, the “fluorescence change” value was -2.23%.

Consider `O=C1/C(=C/c2ccsc2)CC/C1=C\c1cccs1`, for which the “fluorescence change” value is -2.66%.

With `CCc1c(C(=O)NCCc2ccc(N3CCCCC3)cc2)[nH]c2ccc(Cl)cc12`, the “fluorescence change” value is -14.4%.

Take `O=C(c1ccc(OCCCc2cnc[nH]2)cc1)C1CC1`: the “fluorescence change” value was 0.585%.

`CCCCCCCCCCCCCCCCCC(=O)OC(CC(=O)O)C[N+](C)(C)C` (stereo not given): the “fluorescence change” value is 1.13%.

For `COc1cc2nc(N3CCN(C(=O)OCc4ccccc4)C(C(=O)NC(C)(C)C)C3)nc(N)c2cc1OC` (stereo not given), the “fluorescence change” value is 0.0631%.
